Assay results from PubChem BioAssay.
Activity calls are given as the source filed them.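 The calls were made as follows, unless noted: active = compound raises insulin release from rat beta cells at 5 mM glucose, no numeric limit stated; inactive = the rest.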

Columns and labels:
[1] = stimulators of nuclear beta-catenin in C2C12, primary screen, imaging, WNT3A-conditioned medium, mouse C2C12, NPC library (AID 1117326; in the data active = nuclear beta-catenin stimulation mostly above about 4.2%, no sharp cut-off; inactive = mostly below about 10%; also: reference of the scale not given here); details: stronger effect = higher value
[2] = stimulators of insulin release from INS-1E, primary screen, cell-based, 5 mM glucose, NPC library (AID 1117329); details: rat INS-1E insulin secretion, at 10 µM, stronger effect = higher value; also: reference of the scale not given here
[3] = growth inhibition of GSK3B-pretreated HCT116 cells – cell-based, CellTiter-Glo, 0.2 to 20 µM (AID 1117336;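 active = compounds lowering colon cancer cell viability after pretreatment blocking the GSK3B kinase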); details: HCT116 viability after GSK3B inhibitor, at 20 µM, stronger effect = higher value
[4] = inhibition of endothelial tube formation, primary screen, imaging, VEGF stimulated, CD31 staining, tube area, NPC library (AID 1117340;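 active = compound that reduces growth-factor-driven endothelial tube area in a mixed cell culture, no cutoff stated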); details: VEGF-stimulated ADSC/ECFC co-culture, at 10 µM, stronger effect = higher value
[5] = glucagon-like peptide 1 release enhancers, primary assay, NCI-H716 cell line, NPC library (AID 1117341;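 active = compound raises GLP1 secretion from the human gut endocrine cells, with no numeric limit stated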; also: reference of the scale not given here); details: NCI-H716 cells, at 10 µM, stronger effect = higher value
[6] = HCT116 colon cancer cell growth inhibition, primary screen, CellTiter-Glo luminescence, NPC library (AID 1117342;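 active = compounds that lower survival of HCT116 colon cancer cells in the luminescence readout, no numeric limit stated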); details: at 20 µM (top of the series)
[7] = CellTiter-Glo luminescent readout of SW480 viability loss, NPC library primary (AID 1117343;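 active = compounds that lower viability of the colon cancer cells in the luminescence readout, with no numeric limit stated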); details: CellTiter-Glo luminescence; at 20 µM (top of the series)
[8] = decreased DLD-1 cellular survival, CellTiter-Glo luminescent readout, NPC compound collection, primary HTS (AID 1117346;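 active = compounds that lower survival of DLD-1 colon cancer cells in the luminescence readout, no cutoff given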); details: DLD-1 viability, CellTiter-Glo luminescence; at 20 µM (top of the series)

CCC(CC)(CNC(=O)CCCO)c1cccc(OC)c1
-0.7%: nuclear beta-catenin stimulation ([1]; stimulation, at 2 µM)
inactive: nuclear beta-catenin stimulation ([1]; at 10 µM) -1.1% | insulin secretion stimulation [2] 0.4% | viability decrease [3] -15.7% | tube area decrease [4] 11.5% | GLP1 secretion stimulation [5] -1.4% | inhibition of viability [6] -6.33% | viability decrease (inhibition) [7] -5.8% | viability decrease (inhibition) [8] -6.4%

CNC(C)Cc1ccccc1OC (stereo not given)
1.2%: nuclear beta-catenin stimulation ([1]; stimulation, at 2 µM)
inactive: nuclear beta-catenin stimulation ([1]; at 10 µM) -0.4% | insulin secretion stimulation [2] 7.2% | viability decrease [3] -1.3% | tube area decrease [4] -13.1% | GLP1 secretion stimulation [5] 0.2% | inhibition of viability [6] 9.4% | viability decrease (inhibition) [7] 41.8% | viability decrease (inhibition) [8] 43.1%

Nc1ccc(Cl)cc1C(=O)c1ccccc1F
inactive: nuclear beta-catenin stimulation ([1]; at 10 µM) 2.3% | insulin secretion stimulation [2] 5% | viability decrease [3] 23.5% | tube area decrease [4] 25.4% | inhibition of viability [6] 44.6% | viability decrease (inhibition) [8] 12.8%
active: GLP1 secretion stimulation [5] 21.1% | viability decrease (inhibition) [7] 61.9%
4.2%: nuclear beta-catenin stimulation ([1]; stimulation, at 2 µM)

CCCOC(=O)Cc1ccc(OCC(=O)N(CC)CC)c(OC)c1
inactive: nuclear beta-catenin stimulation ([1]; at 10 µM) 0.4% | insulin secretion stimulation [2] -1.7% | viability decrease [3] 0.2% | tube area decrease [4] -2.3% | GLP1 secretion stimulation [5] -1.8% | inhibition of viability [6] 9.6% | viability decrease (inhibition) [7] 8.2% | viability decrease (inhibition) [8] -4.8%
1.3%: nuclear beta-catenin stimulation ([1]; stimulation, at 2 µM)

CCN(Cc1ccc(Cl)nc1)/C(=C/[N+](=O)[O-])NC
inactive: nuclear beta-catenin stimulation ([1]; at 10 µM) -0.1% | insulin secretion stimulation [2] 3.5% | viability decrease [3] 3.9% | tube area decrease [4] -21.3% | GLP1 secretion stimulation [5] -4.7% | inhibition of viability [6] -3.27% | viability decrease (inhibition) [7] 13.3% | viability decrease (inhibition) [8] 4.5%
1.1%: nuclear beta-catenin stimulation ([1]; stimulation, at 2 µM)

Oc1ccc([C@H]2CNCc3c2ccc(O)c3O)cc1O
inactive: nuclear beta-catenin stimulation ([1]; at 10 µM) 0.8% | insulin secretion stimulation [2] 3.5% | tube area decrease [4] 13.1% | viability decrease (inhibition) [8] 38.4%
0.2%: nuclear beta-catenin stimulation ([1]; stimulation, at 2 µM)
active: viability decrease [3] 86.5% | GLP1 secretion stimulation [5] 23.9% | inhibition of viability [6] 57.5% | viability decrease (inhibition) [7] 60.8%

CC(C)(C)c1cc(O)ccc1O
inactive: nuclear beta-catenin stimulation ([1]; at 10 µM) 2.1% | insulin secretion stimulation [2] 0% | viability decrease [3] 11.8% | GLP1 secretion stimulation [5] -1% | inhibition of viability [6] -45.9% | viability decrease (inhibition) [7] 17.3% | viability decrease (inhibition) [8] -12%
active: tube area decrease [4] 50.3%
2.2%: nuclear beta-catenin stimulation ([1]; stimulation, at 2 µM)

O=C(CBr)Nc1ccc(Cl)cc1C(=O)c1ccccc1F
active: viability decrease [3] 84.8% | tube area decrease [4] 108% | GLP1 secretion stimulation [5] 21.4% | inhibition of viability [6] 57.5% | viability decrease (inhibition) [7] 95.3% | viability decrease (inhibition) [8] 64.7%
-1%: nuclear beta-catenin stimulation ([1]; stimulation, at 2 µM)
inactive: nuclear beta-catenin stimulation ([1]; at 10 µM) -1.3% | insulin secretion stimulation [2] 18.8%

Cc1ccc([N+](=O)[O-])[c]2c1[O][Hg]2
active: nuclear beta-catenin stimulation ([1]; at 10 µM) 20.9% | insulin secretion stimulation [2] 87.1% | viability decrease [3] 99.5% | tube area decrease [4] 105% | GLP1 secretion stimulation [5] 64.6% | inhibition of viability [6] 100% | viability decrease (inhibition) [7] 134% | viability decrease (inhibition) [8] 103%
66.9%: nuclear beta-catenin stimulation ([1]; stimulation, at 2 µM)

Oc1ccccc1-c1ccccc1
inactive: nuclear beta-catenin stimulation ([1]; at 10 µM) 0.6% | insulin secretion stimulation [2] -2.4% | viability decrease [3] -2.35% | tube area decrease [4] -3.5% | GLP1 secretion stimulation [5] -1.2% | inhibition of viability [6] -18.2% | viability decrease (inhibition) [7] 15.3% | viability decrease (inhibition) [8] 8.7%
-0.1%: nuclear beta-catenin stimulation ([1]; stimulation, at 2 µM)

CCCCCCCCCCCCNCCNCCNCC(=O)O
active: nuclear beta-catenin stimulation ([1]; at 10 µM) 92.8% | viability decrease [3] 98.8% | tube area decrease [4] 74.7% | inhibition of viability [6] 99.3% | viability decrease (inhibition) [7] 100% | viability decrease (inhibition) [8] 101%
inactive: insulin secretion stimulation [2] -0.3% | GLP1 secretion stimulation [5] 2.6%
1.1%: nuclear beta-catenin stimulation ([1]; stimulation, at 2 µM)

CC[N+]1(CC)CCC(OC(=O)C(O)(c2ccccc2)c2ccccc2)C1 (stereo not given)
inactive: nuclear beta-catenin stimulation ([1]; at 10 µM) -0.2% | insulin secretion stimulation [2] 3.25% | viability decrease [3] 4.8% | tube area decrease [4] 1.2% | GLP1 secretion stimulation [5] 2.4% | inhibition of viability [6] 4.2% | viability decrease (inhibition) [7] -12.8% | viability decrease (inhibition) [8] -6.4%
-1.8%: nuclear beta-catenin stimulation ([1]; stimulation, at 2 µM)

c1cc2c(c(N3CCNCC3)c1)OCCO2
inactive: nuclear beta-catenin stimulation ([1]; at 10 µM) -1.4% | insulin secretion stimulation [2] 1.8% | viability decrease [3] -14.9% | tube area decrease [4] -9.4% | GLP1 secretion stimulation [5] -2.6% | inhibition of viability [6] 3.6% | viability decrease (inhibition) [8] -7.5%
0.7%: nuclear beta-catenin stimulation ([1]; stimulation, at 2 µM)
active: viability decrease (inhibition) [7] 3.4%

C[C@H]1CNCCc2ccc(Cl)cc21
0.8%: nuclear beta-catenin stimulation ([1]; stimulation, at 2 µM)
inactive: nuclear beta-catenin stimulation ([1]; at 10 µM) 2.8% | insulin secretion stimulation [2] 16.9% | viability decrease [3] -1.35% | tube area decrease [4] -10.5% | GLP1 secretion stimulation [5] 6.1% | inhibition of viability [6] 1.7% | viability decrease (inhibition) [7] 45.3% | viability decrease (inhibition) [8] 0.95%

Cc1c(Cl)c(=O)oc2cc(OP(=O)(OCCCl)OCCCl)ccc12
0%: nuclear beta-catenin stimulation ([1]; stimulation, at 2 µM)
inactive: nuclear beta-catenin stimulation ([1]; at 10 µM) 0.5% | insulin secretion stimulation [2] 4.8% | viability decrease [3] 12.2% | tube area decrease [4] 14.4% | GLP1 secretion stimulation [5] -2.3% | inhibition of viability [6] 35.4% | viability decrease (inhibition) [7] 29.5% | viability decrease (inhibition) [8] 0.8%
